# High-throughput results as filed in PubChem BioAssay.
# A selection: hits, their analogues and other compounds. The true share with any hit is near 2.1%.
# FUS suppressor: qHTS for Suppressors of FUS Proteinopathy: Primary screen using FUS-linked yeast assay | S. cerevisiae FUS-expressing, growth rescue, OD600, 24 h | Potency, µM (top dose mostly 76.6 µM), hits mostly activators | 0.24% of 390,000 active;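 also: plate controls were DMSO vehicle for no effect and reference control for full effect; nearly all actives have a fitted effect of over 55% in size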
#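 Quantitative HTS measuring growth restoration of FUS-toxic yeast. Galactose-induced cells (OD 0.005) were exposed 24hr at 30C to compounds at several concentrations, then absorbance at 600 nm was recorded.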
# Abeta yeast res: qHTS for compounds that reverse cellular toxicity of Amyloid beta (A-beta) peptide in yeast: Primary Screen. yeast expressing A-beta42, growth rescue, OD600, 48 h; response scale: 0% DMSO, 100% iron-clioquinol control. Potency, µM (series often up to 46.1 µM), most hits filed as activators. 0.063% of 410,000 active. AID 1347071, 2019; also: nearly all actives have a fitted effect of over 55% in size
#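 Yeast growth medium received pinned compounds, then yeast cells expressing toxic A-beta were added; plates incubated at 30 C for 48 hr. Growth read as absorbance at 600 nm, normalized to DMSO and equimolar FeCl3 plus clioquinol controls.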
# TDP-43 yeast inh: qHTS of TDP-43 Inhibitors; AID 652104, 2013; TDP-43 expressing yeast growth rescue, BacTiter-Glo, 24 h; Potency, µM (top dose mostly 46.1 µM), for inactives: top-dose growth rescue (activation), usual class: activators; 1.8% of 410,000 active; also: % of control where 0% means no effect; nearly all actives have a fitted effect of over 50% in size
#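 Growth rescue of TDP-43-toxic yeast measured as ATP luminescence (BacTiter-Glo). Cells grown to mid-log in raffinose, induced in galactose at OD600=0.02, exposed to compound 24 hr at 30 deg C.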
# aSyn rescue: qHTS of alpha-syn Inhibitors. Yeast expressing alpha-synuclein, growth rescue, BacTiter-Glo, 24 h. Potency, µM (top dose mostly 46.1 µM), inactives show at the top dose growth rescue (activation), actives largely listed as activators. 0.14% of 370,000 active; also: % of control where 0% means no effect; nearly all actives have a fitted effect of over 65% in size
#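 Screening used galactose-induced yeast with toxic alpha-synuclein levels, exposed to compound for 24 hr at 30 deg C. Cell growth, read with BacTiter-Glo luminescence, gave the measured signal.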
# Active calls of the source: *; i = inactive; u = inconclusive; x = no result given; ! = a repeat was not active; [ ] = another dose, or the depositor's remark. Calls follow the shape of the dose curve; as a rule, active = well fitted curve in the direction sought with a large enough effect; inconclusive = small, poorly fitted or top-dose-only effect, or another doubt; inactive = no such curve, though single readings can be large; an effect the other way counts as inactive or inconclusive. Potency is read from the fitted curve at half-maximal effect.
SMILES,FUS suppressor,Abeta yeast res,TDP-43 yeast inh,aSyn rescue
CCC(=O)N1CCN(c2ccc(NC(=O)c3ccc4c(c3)OCCO4)cc2)CC1,i,i,-24%,-5%
Cc1cc(Sc2nc(N)ncc2[N+](=O)[O-])ncn1,i,i,u,3%
CCOC(=O)c1c(NC(=O)CSc2nnc(C)s2)sc2c1CCN(C)C2,25µM*,i,-2%,-5%
COc1ccc(Nc2nc(-c3cccc(OC)c3O)nc3ccccc23)cc1,u,i,18µM*,3%
CC(C)=CCC[C@](C)(O[C@@H]1O[C@H](CO[C@@H]2OC[C@@H](O)[C@H](O)[C@H]2O)[C@@H](O)[C@H](O)[C@H]1O)C1CC[C@]2(C)C1[C@H](O)CC1[C@@]3(C)CC[C@H](O[C@@H]4O[C@H](CO)[C@@H](O)[C@H](O)[C@H]4O)C(C)(C)C3CC[C@]12C (stereo partly specified),16µM*,i,15%,3%
Cc1cc[n+](CC(=O)c2ccc(NC(=O)c3ccccc3)cc2)c2ccccc12,i,i,22%,9%
CC(C)(C)c1cc(NCc2ccccn2)n2ncc(-c3ccc(Cl)cc3)c2n1,i,i,22µM*,12%
CC1(C(=O)NCc2cccc(C(F)(F)F)c2)CCN1Cc1cc2ccccc2o1 (stereo unspecified),i,i,0%,13%
CCc1ccc(NC(=O)Cn2c(=O)c(CNc3ccccc3)cc3cc(OC)c(OC)cc32)cc1,i,i,-6%,x
COc1ccc(OC)c(CNc2ccc([N+](=O)[O-])cc2C)c1,i,i,u,-1%
CN1CCN(C(=S)SCC(=O)N2CCCc3ccccc32)CC1,x,i,14%,0%
C=CCSc1nnc(-c2cc3c(C(F)(F)F)nn(C)c3s2)n1C,i,i,20%,0%
COP(=O)(OC)C(Nc1ccc(C)cc1)c1ccc([N+](=O)[O-])cc1 (stereo unspecified),i,i,18%,1%
COc1ccccc1C(=O)Nc1nnc(-c2ccc3c(c2)CCCC3)o1,u,i,18µM*,u
COc1cc2ncc(S(=O)(=O)c3ccccc3)c(N3CCC4(CC3)OCCO4)c2cc1OC,i,i,u,0%
CC1Cc2nc(SCC(=O)N3CCN(c4ccccc4)CC3)n(CCc3ccccc3)c(=O)c2S1 (stereo unspecified),14µM*,i,u,2%
N#CCC[C@@H]1CC[C@]2(CCCN(C(=O)c3ccno3)C2)O1,i,x,x,x
COc1ccc(C(=O)Nc2nc3nc(C)c(Cc4ccccc4)c(=O)n3[nH]2)cc1OC,i,i,2%,x
Clc1cccc(Nc2nc(-c3ccncc3)cs2)c1,i,i,13µM*,3%
O=C(OCc1cccc([N+](=O)[O-])c1)c1ccc2ccccc2n1,i,i,30%[9.22 µM],2%
Cc1ccc[n+](CC(=O)Nc2ccc([N+](=O)[O-])cc2)c1,i,i,8.9µM*,-11%
CN(C(=O)c1ccc(NC(=O)Cc2cccc(NC(=O)C3CCCN(C(=O)C4CCCCC4)C3)c2)cc1)C1CCCC1 (stereo unspecified),28µM*,i,10%,-2%
CCn1c(SCc2nc(-c3ccccc3)no2)nc2ccccc21,i,i,16µM*,6%
O=C(Nc1ccc(Cc2ccncc2)cc1)c1ccco1,i,i,-12%,3%
O=C(CSc1nc2ncccc2o1)Nc1cccc(C(F)(F)F)c1,i,13µM*,10µM*,x
SMILES,FUS suppressor,Abeta yeast res,TDP-43 yeast inh,aSyn rescue
CCOC(=O)c1cc(-c2ccc(C)cc2)n(CCC(=O)NC(C)CC)c1C (stereo unspecified),i,i,14µM*,1%
CCn1c(=S)sc2c(=O)n(CC(=O)Nc3cc(OC)ccc3OC)c(C)nc21,i,i,1%,0%
Cc1cc(-n2c(C)cc(C(=O)CCl)c2C)no1,i,i,3.5µM*,-7%
Clc1cccc(Cc2c(-c3ccccc3)nc3c4ccccc4ccn23)c1,i,i,11µM*,u
O=[N+]([O-])c1cccc(N/N=C/c2cc([N+](=O)[O-])ccc2O)c1,i,i,-1%,2%
CC(=O)Nc1ccc2c3c(cccc13)C(=O)N(c1ccccc1)C2=O,i,i,-5%[0.397 µM],1%
COC(=O)[C@H]1C[C@]2(C/C=C(\C)CCC=C(C)C)c3ccccc3N[C@H]2N1,i,x,x,x
COc1cc(C(=O)NCCc2csc(-c3ccc(Cl)cc3)n2)cc(OC)c1OC,i,i,22µM*,x
COCCOC(=O)C1=C(C)NC(=O)NC1C1CC=CCC1 (stereo unspecified),i,i,-11%,10%
Cc1cccc(N2CCN(C(=O)c3ccc4ncsc4c3)CC2)c1C,i,i,11µM*,22%
O=C(Oc1ccccc1C(=O)Nc1ccccc1)c1ccccc1Br,i,i,11µM*,-2%
COc1ccc(CCNC(=O)c2cc(S(=O)(=O)N(C)C)ccc2N2CCCC2)cc1OC,i,i,17%,-3%
O=[N+]([O-])c1ccc(O)c(/C=N/Nc2nc3ccccc3[nH]2)c1,x,i,19%,5%
COc1cc(N2C(=O)CSC23C(=O)N(Cc2cccc(F)c2)c2ccccc23)cc(OC)c1OC (stereo unspecified),i,i,11%,-4%
COc1ccccc1C1CCN(C(=O)c2ccc(C(C)(C)C)cc2)CC1,i,i,12%,-38%
S=C(N/N=C/c1ccco1)NC1CC2CCC1C2 (stereo unspecified),i,u,14µM*,-10%
Cc1ccc(C(=O)NC2CCc3ccccc3C2=O)cc1 (stereo unspecified),i,i,14µM*,-3%
COc1ccc(NC(=O)c2cc3c(=O)n(C)c4ccccc4c3n2C)cc1Cl,i,i,-7%,1%
Cc1c(/C=C/C(=O)c2ccc(Cl)s2)cnn1C,i,i,13µM*,3%
CCOC(=O)Cc1c(-c2cccc(Br)c2)nc2c3ccccc3ccn12,i,i,22µM*,8%
CC(=O)Nc1ccc(Nc2nc3ccccc3nc2NS(=O)(=O)c2ccccc2)cc1,u,i,20µM*,-12%
CCn1c(=O)c(=O)[nH]c2cc(C(=O)Nc3ccc(S(=O)(=O)N4CCCC4)cc3)ccc21,i,i,-1%,-3%
Cc1cc2ncn(/N=C/c3ccc([N+](=O)[O-])o3)c2cc1C,i,i,8.9µM*,u
N#Cc1c(-c2ccccc2)nc(SCC(=O)Nc2nnc(C(F)(F)F)s2)[nH]c1=O,i,i,0%,-5%
Cc1ccc(Nc2nnc(SCC(O)=C(C#N)c3nc4ccccc4[nH]3)s2)c(C)c1,u,i,-3%,-1%
O=c1ccc(-c2ccccc2)nn1Cc1ccc(F)cc1Cl,i,i,32µM*!,20%
COc1ccc(C2c3c(n(C)c4ccccc34)C(=O)N2CC(=O)Nc2ccc(Cl)cc2)cc1 (stereo unspecified),i,i,-6%,x
CC(C)c1onc(C(=O)NCc2ccc(F)cc2)c1[N+](=O)[O-],x,i,u,2%
Cc1cccc(Nc2ncnc3onc(-c4ccc(F)cc4)c23)c1C,u,i,14µM*,-1%
